High-throughput results (PubChem BioAssay)
The list is not random: actives were taken first. Their share in the collection is about 18%.
RORgamma inh – qHTS for inhibitors of ROR gamma transcriptional activity | Drosophila S2 Gal4-RORgamma UAS-luciferase reporter, 20 h | Potency, µM (top dose mostly 53.6 µM), for the others: at the highest dose activity change, negative = inhibition, hits mostly inhibitors | 310,000 compounds, 5.4% hits; note: potency is the fitted concentration of half-maximal effect; nearly all actives have a fitted effect of over 60% in size
Target sequence (P51450 whole entry, looked up, the tested form may be a part): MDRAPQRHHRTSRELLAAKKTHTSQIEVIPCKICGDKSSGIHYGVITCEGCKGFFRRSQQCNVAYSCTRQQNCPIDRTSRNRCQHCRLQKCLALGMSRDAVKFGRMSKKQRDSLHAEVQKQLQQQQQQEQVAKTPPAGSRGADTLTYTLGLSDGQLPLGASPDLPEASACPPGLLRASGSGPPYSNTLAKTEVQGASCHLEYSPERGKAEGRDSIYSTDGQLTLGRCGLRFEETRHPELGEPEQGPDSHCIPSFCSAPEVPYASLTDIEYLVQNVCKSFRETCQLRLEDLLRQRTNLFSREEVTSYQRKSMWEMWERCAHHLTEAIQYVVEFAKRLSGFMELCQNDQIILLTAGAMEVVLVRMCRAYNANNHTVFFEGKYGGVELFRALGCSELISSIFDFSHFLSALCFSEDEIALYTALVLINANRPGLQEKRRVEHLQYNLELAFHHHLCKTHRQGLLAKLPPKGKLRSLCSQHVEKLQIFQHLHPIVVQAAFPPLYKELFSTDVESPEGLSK
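Using a luciferase readout, inhibitors were identified by reduced reporter activity in Drosophila cells coexpressing a copper-inducible Gal4–ROR gamma fusion and UAS-driven Photinus luciferase, incubated 20 hr after 700 uM copper sulfate.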
Gal4-VP16 FLuc – VP16 counterscreen qHTS for inhibitors of ROR gamma transcriptional activity; Drosophila S2 Gal4-VP16 UAS-luciferase, luminescence, 20 h; Potency, µM (top dose mostly 53.6 µM), for inactives: top-dose activity, negative = inhibition, actives largely listed as inhibitors; 310,000 compounds, 3.5% hits; AID 2546, 2010;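 note: Gal4-VP16 expression switched on by copper sulfate through the metallothionein promoter; potency is the fitted concentration of half-maximal effect; nearly all actives have a fitted effect of over 50% in size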
DT40 TDP1 CPT – qHTS for Inhibitors of human tyrosyl-DNA phosphodiesterase 1 (TDP1): qHTS in cells in presence of CPT. chicken DT40 Tdp1-/-;hTDP1 cells + 20 nM CPT, ATP luminescence, 48 h. Potency, µM (highest dose often 46.2 µM), without a hit: at the top dose activity change, negative = growth inhibition, usual class: inhibitors. 420,000 compounds, 12% hits. AID 686979, 2013; note: potency is the fitted concentration of half-maximal effect; nearly all actives have a fitted effect of over 55% in size
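Cell growth measured by CellTiter-Glo luminescence after a minimum 48 h, 37 C compound exposure with 20 nM CPT in Tdp1-knockout DT40 cells stably expressing hTDP1, seeded 400/well; qHTS titration format.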
LDHA block – qHTS assay for inhibitors of human lactate dehydrogenase; 480,000 compounds, 0.15% hits; activity change, % (values are at about 110 or 230 µM); purified LDHA, NADH/diaphorase-resazurin fluorescence; hits give low values; in the data active = activity change below about -30%; inconclusive = mostly about -25% to -30%;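 note: plate controls were DMSO wells for no effect and wells without enzyme for full effect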
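Enzyme activity of human lactate dehydrogenase 5 (2 nM; 0.06 mM NADH, 0.2 mM pyruvate, 5 min, RT) is measured via a resazurin/diaphorase fluorescence readout of residual NADH.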
TDP1 cell noCPT – qHTS for Inhibitors of human tyrosyl-DNA phosphodiesterase 1 (TDP1): qHTS in cells in absence of CPT; DT40 Tdp1-/- hTDP1 cells, no CPT, ATP luminescence, 48 h; Potency, µM (highest dose often 46.2 µM), inactives show at the top dose activity change, negative = growth inhibition, usual class: inhibitors; 420,000 compounds, 15% hits; AID 686978, 2013; note: potency is the fitted concentration of half-maximal effect; nearly all actives have a fitted effect of over 55% in size
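No-CPT arm: Tdp1-/-;hTDP1 DT40 cells (400/well) plus compounds, incubated ≥48 hr at 37 °C. Readout CellTiter-Glo luminescence.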
IL-1B inflam inh – qHTS for Inhibitors of Inflammasome Signaling: IL-1-beta AlphaLISA Primary Screen; activity change, % at 57.5 µM; THP-1 LPS/ATP IL-1B secretion, AlphaLISA, 16 h; hits give low values; 360,000 compounds, 4.7% hits; in the data active = activity change below about -50%; inconclusive = mostly about -30% to -49%
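Secreted IL-1B measured by AlphaLISA bead assay after 16 h compound exposure of THP-1 cells; compounds (final up to 57.5 uM) added 1 h before LPS (250 ng/mL) and ATP (1.25 mM) stimulation; lower signal means less secretion.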
Numbers without * were called inactive. Unless noted, calls come from the whole dose curve; as a rule, active = well fitted curve in the direction sought with a large enough effect; inconclusive = small, poorly fitted or top-dose-only effect, or another doubt; inactive = no such curve, though single readings can be large; an effect the other way counts as inactive or inconclusive. Unless noted, % is set by controls: 0 for no effect and ±100 for the full control effect.

How did COc1cccc(/C=N\NC(C)=O)c1OC/C=C/c1ccccc1 do in these assays?
RORgamma inh: 8.9µM*; Gal4-VP16 FLuc: 11µM*; DT40 TDP1 CPT: inconclusive; LDHA block: -3; TDP1 cell noCPT: inconclusive; IL-1B inflam inh: 0

What do the screens show for `COc1ccc(S(=O)(=O)N(CC(=O)NC2CCCCCC2)c2ccc(C)cc2)cc1OC`?
LDHA block: 5

What do the screens show for `Cc1ccccc1CSc1nccn1-c1ccccc1`?
RORgamma inh: 2.5µM*; Gal4-VP16 FLuc: 13µM*; DT40 TDP1 CPT: -24%; LDHA block: -4; TDP1 cell noCPT: inconclusive; IL-1B inflam inh: -20

Results for Cc1cc(C2=CC(=O)C[C@H](c3ccc4c(c3)OCO4)C2)ccc1F ?
DT40 TDP1 CPT: -18%; LDHA block: -10; TDP1 cell noCPT: -28%; IL-1B inflam inh: -51*

Results for COc1ccccc1C(=O)C1CCCN(C(=O)c2ccccc2Cl)C1 (stereo unspecified) ?
RORgamma inh: 26%; Gal4-VP16 FLuc: 2%; DT40 TDP1 CPT: inconclusive; LDHA block: -3; TDP1 cell noCPT: inconclusive; IL-1B inflam inh: 0

What do the screens show for `Cc1n[nH]c(=O)nc1N1CCN(c2ccccc2)CC1`?
RORgamma inh: -30%; Gal4-VP16 FLuc: -10%; DT40 TDP1 CPT: 1%; LDHA block: 2; TDP1 cell noCPT: 1%; IL-1B inflam inh: -16

What do the screens show for `Cc1ccn2c(=O)nc(SCC(=O)N3N=C(c4cccs4)CC3c3ccc(F)cc3)nc2c1` (stereo unspecified)?
DT40 TDP1 CPT: inconclusive; LDHA block: -3; TDP1 cell noCPT: 18µM*; IL-1B inflam inh: -12

What do the screens show for `COC(=O)c1ccccc1COc1cccn2c(N(C)Cc3cccs3)c(C)nc12`?
DT40 TDP1 CPT: inconclusive; LDHA block: 9; TDP1 cell noCPT: inconclusive; IL-1B inflam inh: -78*

How did COc1cc(OC)cc(-c2c(-c3cccs3)c3cc(-c4ccc(C(N)=O)cc4)ccc3n2C)c1 do in these assays?
DT40 TDP1 CPT: inconclusive; LDHA block: -2; TDP1 cell noCPT: 16µM*; IL-1B inflam inh: 17

Results for CSc1nc2c(c(=O)n(C)c(=O)n2C)n1Cc1cccc(C)c1 ?
LDHA block: 1

What do the screens show for `Cc1ccc(-c2nnc(SCCC(=O)N3CCOCC3)o2)cc1`?
RORgamma inh: 6.3µM*; Gal4-VP16 FLuc: -4%; DT40 TDP1 CPT: -18%; LDHA block: -10; TDP1 cell noCPT: 12%; IL-1B inflam inh: -7

How did O=C(NCc1ccc(F)cc1)c1ccc(Nc2nc3ccccc3n3nnnc23)cc1 do in these assays?
DT40 TDP1 CPT: 21µM*; LDHA block: -9; TDP1 cell noCPT: 15µM*

What do the screens show for `O=C(COC(=O)c1ccccc1OCc1ccccc1Cl)NCC1CCCO1` (stereo unspecified)?
DT40 TDP1 CPT: inconclusive; LDHA block: -1; TDP1 cell noCPT: inconclusive; IL-1B inflam inh: -51*

How did O=C(NC(=S)Nc1ccc2oc(-c3cccnc3)nc2c1)c1cccc(Cl)c1 do in these assays?
RORgamma inh: 20µM*; Gal4-VP16 FLuc: -13%; DT40 TDP1 CPT: 16µM*; LDHA block: -8; TDP1 cell noCPT: inconclusive; IL-1B inflam inh: -1

How did Cc1ccc(C(=O)/C=C/c2cccc(OC(C)C(=O)O)c2)o1 (stereo unspecified) do in these assays?
LDHA block: 11

How did Cc1ccc(NC(=O)c2cc(S(=O)(=O)N3CCCCC3)ccc2N2CCOCC2)cc1S(=O)(=O)N(C)C do in these assays?
DT40 TDP1 CPT: -23%; LDHA block: -1; TDP1 cell noCPT: inconclusive; IL-1B inflam inh: -14

What do the screens show for `O=C(Nc1nc2ccccc2s1)NC1CCCCC1`?
RORgamma inh: 13µM*; Gal4-VP16 FLuc: -46%; DT40 TDP1 CPT: inconclusive; LDHA block: -11; TDP1 cell noCPT: -22%; IL-1B inflam inh: -11

Results for C=CCNC(=O)c1ccccc1NC(=O)/C=C/c1cccc2ccccc12 ?
LDHA block: -1

Results for O=S1(=O)CCOC[C@H](CC2CCCCC2)N1Cc1ccccc1Br ?
RORgamma inh: 1%; Gal4-VP16 FLuc: 0%; DT40 TDP1 CPT: inconclusive; LDHA block: 3; TDP1 cell noCPT: 21µM*; IL-1B inflam inh: -11

What do the screens show for `Cc1ccc(SCC(=O)Nc2ccccc2N2CCOCC2)cc1`?
RORgamma inh: -12%; Gal4-VP16 FLuc: 6%; DT40 TDP1 CPT: inconclusive; LDHA block: -2; TDP1 cell noCPT: inconclusive; IL-1B inflam inh: 22

What do the screens show for `COc1ccc(-c2csc(NC(=O)CSCc3c(C)noc3C)n2)cc1OC`?
RORgamma inh: -8%; Gal4-VP16 FLuc: -2%; DT40 TDP1 CPT: inconclusive; LDHA block: -3; TDP1 cell noCPT: 9.2µM*; IL-1B inflam inh: inconclusive

What do the screens show for `COc1ccc(/C=N/Nc2ncnc3c2[nH]c2ccc(C)cc23)c(OC)c1OC`?
RORgamma inh: -27%; Gal4-VP16 FLuc: 0%; DT40 TDP1 CPT: inconclusive; LDHA block: -2; TDP1 cell noCPT: 15µM*; IL-1B inflam inh: 56

How did O=C1/C(=C/c2cccnc2)Oc2cc(OS(=O)(=O)c3ccccc3)ccc21 do in these assays?
RORgamma inh: 12%; Gal4-VP16 FLuc: inconclusive; DT40 TDP1 CPT: inconclusive; LDHA block: 0; TDP1 cell noCPT: 16µM*; IL-1B inflam inh: -6

How did Cc1cccc(C)c1NC(=O)C(c1ccc(Cl)cc1Cl)N1CCCCC1 (stereo unspecified) do in these assays?
RORgamma inh: 11%; Gal4-VP16 FLuc: -8%; DT40 TDP1 CPT: 18µM*; LDHA block: 0; TDP1 cell noCPT: 29µM*; IL-1B inflam inh: inconclusive

What do the screens show for `Cc1[nH]n(-c2ccccc2)c(=O)c1C(=O)c1ccc([N+](=O)[O-])cc1`?
RORgamma inh: 36%; Gal4-VP16 FLuc: -5%; DT40 TDP1 CPT: inconclusive; LDHA block: 0; TDP1 cell noCPT: inconclusive; IL-1B inflam inh: 0

How did Cc1ccccc1NC(=O)Cn1c(O)c(N=NC(=O)c2ccccc2O)c2ccccc21 do in these assays?
RORgamma inh: 23%; Gal4-VP16 FLuc: inconclusive; DT40 TDP1 CPT: inconclusive; LDHA block: -21; TDP1 cell noCPT: 5.8µM*; IL-1B inflam inh: 0

How did CCOc1ccc(CC(=O)NCCc2csc(-c3ccc(C)cc3)n2)cc1 do in these assays?
DT40 TDP1 CPT: inconclusive; LDHA block: -8; TDP1 cell noCPT: 21µM*

How did CC(C)c1nnc(NC(=O)CCc2ccccc2)s1 do in these assays?
RORgamma inh: -3%; Gal4-VP16 FLuc: 1%; DT40 TDP1 CPT: 3%; LDHA block: -11; TDP1 cell noCPT: 10%; IL-1B inflam inh: -2
